Laboratory results as given in PubChem BioAssay (NCI).
About 83,000 compounds went through this panel and 20% of them were active in at least one assay; those are over-represented in the sample as a whole.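 Cells were grown in 96-well plates and exposed to the test compound at a single concentration for 48 hours; results are reported as percent growth, with values below 10 considered active.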 The source made the active and inactive calls.

Tested on: SK-MEL-5 melanoma
Experiment: NCI-60 one-dose screen, 48 h (100 = growth as untreated, 0 = no growth, -100 = all killed)
Details: 10 µM unless noted

**Q.** O=C(/C=C/c1ccc(Oc2ccc(Br)cc2)cc1)c1ccc(Br)cc1 was tested. Which growth did it give?
**A.** Its growth is 102% (inactive).

**Q.** How did the growth turn out when CO[C@H](C(=O)[C@@H](O)[C@@H](C)O)[C@@H]1Cc2cc3cc(O[C@H]4C[C@@H](O[C@H]5C[C@@H](O)[C@H](O)C(C)O5)[C@H](O)C(C)(O)O4)cc(O)c3c(O)c2C(=O)[C@H]1O[C@H]1C[C@@H](O[C@H]2C[C@@H](O[C@H]3C[C@@H](OC)[C@H](O)C(C)O3)[C@@H](O)C(C)O2)[C@H](O)C(C)O1 (stereo partly drawn) was run?
**A.** Its growth is -56.8% (active).

**Q.** For FC(F)(F)Oc1cccc(-c2cnc3ccc(-c4ccncc4)nn23)c1, which growth is on record?
**A.** Its growth is 22.6% (inactive).

**Q.** How did the growth turn out when O=S(=O)(Nc1cc(Sc2cccc3cccnc23)c(O)c2ccccc12)c1ccccc1 was run?
**A.** The growth was -25.2% (active).

**Q.** With Cc1ccc(-c2nc(SCc3nc4cc(Cl)c(Cl)cc4[nH]3)[nH]c(=O)c2C#N)cc1 as the compound, how does the growth read?
**A.** Its growth is 104% (inactive).

**Q.** With CN(C)S(=O)(=O)Oc1ccc(-c2sc3cc(OS(=O)(=O)N(C)C)ccc3c2C(=O)c2ccc(OCCN3CCCCC3)cc2)cc1 as the compound, how does the growth read?
**A.** The growth was 67.5% (inactive).

**Q.** Which growth does the source give for COc1ccc(C2=NN(C(C)=O)C(c3cn(-c4ccccc4)nc3-c3ccc(Cl)cc3)C2)cc1 (stereo not drawn) here?
**A.** Its growth is 27.1% (inactive).

**Q.** With CCOC(=O)C(=Cc1ccc(-c2ccccc2)cc1)C(=O)OCC as the compound, how does the growth read?
**A.** The growth was 54.8% (inactive).

**Q.** Which growth does the source give for Cc1ccc(S(=O)(=O)N2CCC(=O)c3ccccc32)cc1 here?
**A.** The growth was 63.3% (inactive).

**Q.** Which growth does the source give for COc1ccccc1N(C(C)=O)C1=C(Cl)C(=O)c2ccccc2C1=O here?
**A.** The growth was -69.9% (active).

**Q.** How did the growth turn out when CN(C)CCCC1(c2ccc(F)cc2)OCc2cc(-c3cc4ccccc4s3)ccc21 (stereo not drawn) was run?
**A.** The growth was 60.9% (inactive).

**Q.** Which growth does the source give for [2H]C([2H])([2H])Oc1ccc(F)cc1/C=C/C(=O)/C=C(/C=C/c1cc(F)ccc1OC([2H])([2H])[2H])OB(F)F here?
**A.** Its growth is 94.5% (inactive).

**Q.** With COc1ccc(/C(C)=C(/c2ccc(OCCCN(C)C)cc2)c2ccc(OC(=O)c3ccccc3)cc2)cc1 as the compound, how does the growth read?
**A.** The growth was 85.7% (inactive).

**Q.** For Cc1ccc2c(=O)cc(C(=O)Nc3sc4c(c3C(=O)NCc3cccnc3)CCCC4)oc2c1C, which growth is on record?
**A.** Its growth is 99.7% (inactive).

**Q.** For CCCCCCCC/C=C\CCCCCCCCOc1ccc(CC(=O)NCC[N+]2(C)CCOCC2)cc1, which growth is on record?
**A.** Its growth is 99% (inactive).

**Q.** Which growth does the source give for O=C1/C(=C/c2ccc(F)cc2)CN(C(=O)C(Cl)Cl)C/C1=C\c1ccc(F)cc1 here?
**A.** The growth was -64.9% (active).

**Q.** With COc1ccc(Nc2ncccc2/C=C/C(=O)c2cc(OC)c(OC)c(OC)c2)cc1 as the compound, how does the growth read?
**A.** Its growth is -25.8% (active).

**Q.** Which growth does the source give for O=C(Cc1cccc(OC(F)(F)F)c1)Nc1ccc(CCCCc2nnc(NC(=O)Cc3ccccn3)s2)nn1 here?
**A.** Its growth is 62.2% (inactive).

**Q.** With C=C1C(=O)O[C@H]2[C@H]1CC/C(COC(=O)/C=C\C(=O)NCc1ccc(Cn3c(=O)sn(CCCl)c3=O)cc1)=C\CC[C@@]1(C)O[C@@H]21 as the compound, how does the growth read?
**A.** The growth was 101% (inactive).

**Q.** With CNC(=O)c1ccccc1Nc1nc(Nc2cc(OC)c(OC)c(OC)c2)ncc1Br as the compound, how does the growth read?
**A.** Its growth is -22.3% (active).

**Q.** For Cc1ccc(C=C2C(=O)NC(=O)NC2=O)cc1, which growth is on record?
**A.** Its growth is 100% (inactive).

**Q.** How did the growth turn out when O=C(CN1CCCCCC1)Nc1nc2ccc(NCc3ccc(Cl)cc3)cc2s1 was run?
**A.** Its growth is 98.4% (inactive).

**Q.** How did the growth turn out when COc1ccc(C(=O)Cn2c(C(=O)c3ccc(Cl)cc3)nc3ccccc32)cc1 was run?
**A.** Its growth is 41.9% (inactive).

**Q.** With C#CCO[C@H]1CC(CC#C)(CC#C)C(=O)[C@@H]2[C@H]1[C@H]1C[C@@H]3[C@@]4(C)CCC[C@@](C)(C(=O)OC)[C@@H]4CC[C@@]23C=C1C(C)C as the compound, how does the growth read?
**A.** The growth was 101% (inactive).

**Q.** With Fc1ccc2[nH]cc(-c3nc(-c4c[nH]c5ccncc45)cs3)c2c1 as the compound, how does the growth read?
**A.** The growth was -94.6% (active).

**Q.** With O=C(CSc1nc(-c2ccccc2)cc(=O)[nH]1)Nc1nc(-c2ccccc2)cs1 as the compound, how does the growth read?
**A.** The growth was 85.7% (inactive).

**Q.** For O=C1/C(=C2\SC(=S)N(C3CC3)C2=O)SC(=S)N1C1CC1, which growth is on record?
**A.** The growth was 97.4% (inactive).

**Q.** With COc1ccc(Cn2cc3c(c2-c2ccccc2)CCc2cnoc2-3)cc1 as the compound, how does the growth read?
**A.** Its growth is -10% (active).

**Q.** For Cc1nn(-c2ccccc2)c(N)c1N=C1NC(=O)/C(=C/c2ccc(Br)cc2)S1, which growth is on record?
**A.** The growth was 99% (inactive).

**Q.** Which growth does the source give for CN(C)c1ccc(/C=C(\C#N)c2cc3ccccc3[nH]2)cc1 here?
**A.** The growth was 13% (inactive).

**Q.** Which growth does the source give for COC(=O)c1c2c(c(C)[n+]([O-])c1C)C(=O)C(NCc1ccc(OC)cc1)=CC2=O here?
**A.** Its growth is -53.1% (active).

**Q.** For O=C1/C(=C\c2cccc3nccnc23)SC(=S)N1CCc1ccc(O)cc1, which growth is on record?
**A.** The growth was 95% (inactive).

**Q.** Which growth does the source give for Cc1cn(-c2cc(NC(=O)c3cncc(C#Cc4c(N)ncc5ccc(F)cc45)c3)cc(C(F)(F)F)c2)cn1 here?
**A.** The growth was 27.4% (inactive).
